Reference: PubChem BioAssay (Tox21)
Records with an inconclusive call do not appear. A call without a number means that no potency is given here. A number with no mark means an inactive call. The source made the active and inactive calls. The call rests on the fitted dose curve; in most records, active means well fitted curve in the direction sought with a large enough effect in the repeat runs; inconclusive means weak or mixed curves; inactive means no such curve, though single readings can be large; an effect the other way counts as inactive or inconclusive.

Assays:
[1] = molecular target: Cytochrome P450 2C19 (Homo sapiens) (UniProt P33261); assay: Cytochrome P450 Family 2 Subfamily C Member 19 (CYP2C19) small molecule antagonists: luciferase reporter qHTS assay (AID 1671197); further: nearly all actives have a fitted effect of over 65% in size
Cytochrome P450 2C19 (Homo sapiens), sequence (P33261 whole entry, looked up): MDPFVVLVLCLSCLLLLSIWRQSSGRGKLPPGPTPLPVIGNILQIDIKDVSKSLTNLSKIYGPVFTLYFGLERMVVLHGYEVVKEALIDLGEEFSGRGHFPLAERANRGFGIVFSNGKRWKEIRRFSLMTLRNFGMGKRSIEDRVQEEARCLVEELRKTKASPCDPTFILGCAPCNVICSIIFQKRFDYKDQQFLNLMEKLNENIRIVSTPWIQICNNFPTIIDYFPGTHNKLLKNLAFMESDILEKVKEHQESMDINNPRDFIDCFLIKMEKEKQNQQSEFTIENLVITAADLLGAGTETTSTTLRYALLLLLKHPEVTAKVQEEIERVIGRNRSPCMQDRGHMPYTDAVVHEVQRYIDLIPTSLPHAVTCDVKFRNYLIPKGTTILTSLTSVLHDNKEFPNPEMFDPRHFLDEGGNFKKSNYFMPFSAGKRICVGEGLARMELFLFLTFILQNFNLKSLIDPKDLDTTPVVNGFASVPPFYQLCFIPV
Method in brief: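 Relative luminescence units recorded 20 min after the detection reagent stopped a 1 h, 37C CYP2C19 reaction on proluciferin substrate, which was started by NADPH regeneration following 10 min room-temperature compound preincubation; ketoconazole positive control.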

[2] = molecular target: Cytochrome P450 1A2 (Homo sapiens) (UniProt P05177); assay: Cytochrome P450 Family 1 Subfamily A Member 2 (CYP1A2) small molecule antagonists: luciferase reporter qHTS assay (AID 1671199); further: nearly all actives have a fitted effect of over 50% in size
Cytochrome P450 1A2 (Homo sapiens), sequence (P05177 whole entry, looked up): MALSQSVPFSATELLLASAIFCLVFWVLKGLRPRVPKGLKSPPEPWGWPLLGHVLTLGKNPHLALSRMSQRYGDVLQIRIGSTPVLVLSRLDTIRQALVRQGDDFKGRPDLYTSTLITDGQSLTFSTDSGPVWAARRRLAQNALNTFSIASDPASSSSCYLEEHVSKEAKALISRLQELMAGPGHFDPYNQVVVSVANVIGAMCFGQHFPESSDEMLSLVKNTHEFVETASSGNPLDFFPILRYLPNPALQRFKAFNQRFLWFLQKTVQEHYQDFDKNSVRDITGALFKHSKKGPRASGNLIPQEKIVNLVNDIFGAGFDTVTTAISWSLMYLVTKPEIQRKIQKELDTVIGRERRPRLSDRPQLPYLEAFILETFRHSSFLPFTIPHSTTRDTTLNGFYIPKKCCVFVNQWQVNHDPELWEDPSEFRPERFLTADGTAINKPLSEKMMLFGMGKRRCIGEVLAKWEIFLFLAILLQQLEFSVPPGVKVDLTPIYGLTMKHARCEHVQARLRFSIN
Method in brief: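 Quantitative high-throughput format using the P450-Glo CYP1A2 system. Reaction initiated by NADPH regeneration solution, 1 h at room temperature, then stopped with detection reagent; luminescence measured 20 min later.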

[3] = molecular target: Voltage-gated inwardly rectifying potassium channel KCNH2 (Homo sapiens) (UniProt Q12809); assay: Human Ether-a-go-go-Related Gene (hERG) channel small molecule antagonists: fluorescence cell-based qHTS assay (AID 1671200); further: nearly all actives have a fitted effect of over 50% in size
Voltage-gated inwardly rectifying potassium channel KCNH2 (Homo sapiens), sequence (Q12809 whole entry, looked up): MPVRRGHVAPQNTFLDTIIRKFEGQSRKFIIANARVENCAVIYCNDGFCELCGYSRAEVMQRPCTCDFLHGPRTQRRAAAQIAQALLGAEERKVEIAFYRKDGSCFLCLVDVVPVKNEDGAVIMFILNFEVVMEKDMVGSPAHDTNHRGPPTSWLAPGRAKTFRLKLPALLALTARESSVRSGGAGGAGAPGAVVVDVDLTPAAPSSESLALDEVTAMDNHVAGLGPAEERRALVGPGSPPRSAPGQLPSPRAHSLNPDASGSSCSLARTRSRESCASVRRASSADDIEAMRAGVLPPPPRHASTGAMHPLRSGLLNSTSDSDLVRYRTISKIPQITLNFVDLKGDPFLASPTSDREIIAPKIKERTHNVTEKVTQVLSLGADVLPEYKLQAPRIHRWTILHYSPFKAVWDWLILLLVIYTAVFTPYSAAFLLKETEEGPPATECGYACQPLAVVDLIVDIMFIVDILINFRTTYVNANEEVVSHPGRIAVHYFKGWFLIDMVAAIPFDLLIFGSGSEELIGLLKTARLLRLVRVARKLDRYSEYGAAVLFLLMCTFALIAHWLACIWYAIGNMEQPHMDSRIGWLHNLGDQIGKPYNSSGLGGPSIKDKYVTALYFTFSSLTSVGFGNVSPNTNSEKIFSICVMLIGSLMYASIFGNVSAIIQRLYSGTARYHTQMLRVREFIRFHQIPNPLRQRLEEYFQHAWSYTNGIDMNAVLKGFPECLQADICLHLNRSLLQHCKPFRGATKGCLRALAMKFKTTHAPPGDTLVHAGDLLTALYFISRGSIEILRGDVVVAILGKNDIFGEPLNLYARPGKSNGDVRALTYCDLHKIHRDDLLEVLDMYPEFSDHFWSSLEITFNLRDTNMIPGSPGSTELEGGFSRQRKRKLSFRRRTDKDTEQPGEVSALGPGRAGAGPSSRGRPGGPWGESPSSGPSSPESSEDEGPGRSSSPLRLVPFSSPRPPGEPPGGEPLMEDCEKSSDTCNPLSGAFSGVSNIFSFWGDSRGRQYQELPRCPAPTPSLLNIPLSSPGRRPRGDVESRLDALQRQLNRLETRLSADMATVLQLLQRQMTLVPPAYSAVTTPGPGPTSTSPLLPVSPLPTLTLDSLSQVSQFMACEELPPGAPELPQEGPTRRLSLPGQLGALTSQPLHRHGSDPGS
Method in brief: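 Cell line hERG-U2OS; dye FluxOR II, 1 h RT dark; Tl+ stimulus; ex 480/em 540 nm, read each second for 2 min.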

[4] = molecular target: Cytochrome P450 3A4 (Homo sapiens) (UniProt P08684); assay: Cytochrome P450 Family 3 Subfamily A Member 4 (CYP3A4) small molecule antagonists: luciferase reporter qHTS assay (AID 1671201); further: nearly all actives have a fitted effect of over 50% in size
Cytochrome P450 3A4 (Homo sapiens), sequence (P08684 whole entry, looked up): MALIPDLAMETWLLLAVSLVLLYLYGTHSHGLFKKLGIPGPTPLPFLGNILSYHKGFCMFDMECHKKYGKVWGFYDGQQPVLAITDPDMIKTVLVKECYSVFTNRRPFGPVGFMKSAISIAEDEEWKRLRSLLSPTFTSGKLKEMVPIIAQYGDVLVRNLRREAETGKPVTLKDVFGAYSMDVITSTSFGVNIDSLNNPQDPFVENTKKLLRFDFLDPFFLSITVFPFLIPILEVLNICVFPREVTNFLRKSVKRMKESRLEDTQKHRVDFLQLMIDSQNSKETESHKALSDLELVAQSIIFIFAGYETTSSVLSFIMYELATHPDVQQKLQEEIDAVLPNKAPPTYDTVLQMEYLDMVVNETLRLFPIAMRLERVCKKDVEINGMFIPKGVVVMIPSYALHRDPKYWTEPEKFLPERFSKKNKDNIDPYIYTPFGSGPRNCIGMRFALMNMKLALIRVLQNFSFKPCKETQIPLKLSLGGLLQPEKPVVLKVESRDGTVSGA
Method in brief: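 Room-temperature assay throughout: 10 min compound–enzyme/substrate preincubation, 1 h reaction after NADPH regeneration solution, 20 min detection. Luciferin formed from proluciferin substrate is quantified by luminescence.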

[5] = molecular target: Cytochrome P450 2C9 (Homo sapiens) (UniProt P11712); assay: Cytochrome P450 Family 2 Subfamily C Member 9 (CYP2C9) small molecule antagonists: luciferase reporter qHTS assay (AID 1671198); further: nearly all actives have a fitted effect of over 50% in size
Cytochrome P450 2C9 (Homo sapiens), sequence (P11712 whole entry, looked up): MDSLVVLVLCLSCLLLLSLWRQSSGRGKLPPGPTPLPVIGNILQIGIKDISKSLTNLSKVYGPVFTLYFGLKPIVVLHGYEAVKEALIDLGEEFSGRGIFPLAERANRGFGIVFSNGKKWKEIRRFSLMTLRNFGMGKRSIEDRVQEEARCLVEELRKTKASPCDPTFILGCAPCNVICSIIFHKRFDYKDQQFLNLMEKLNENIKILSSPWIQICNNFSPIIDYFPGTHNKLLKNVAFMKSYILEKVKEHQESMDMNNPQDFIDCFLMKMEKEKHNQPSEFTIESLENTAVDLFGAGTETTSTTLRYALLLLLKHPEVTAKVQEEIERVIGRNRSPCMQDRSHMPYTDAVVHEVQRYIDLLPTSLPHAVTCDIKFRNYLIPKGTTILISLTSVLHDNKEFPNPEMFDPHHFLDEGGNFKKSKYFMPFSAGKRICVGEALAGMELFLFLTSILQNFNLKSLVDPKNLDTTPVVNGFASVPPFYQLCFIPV
Method in brief: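 Enzyme-substrate mix preincubated with compound 10 min at room temperature; reaction started with NADPH regeneration solution, 1 h 37C. Luminescent luciferin product read after 20 min detection reagent.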
Potency means the concentration at half of the fitted maximal effect.

| Compound | Potency [1] | Potency [2] | Potency [3] | Potency [4] | Potency [5] |
| --- | --- | --- | --- | --- | --- |
| CCCCCCCCCCCCCCCC(=O)OC[C@H](O)[C@H]1OC(=O)C(O)=C1O | 79.6 µM (active) | inactive | inactive | inactive | – |
| Clc1ccc2n[nH]nc2c1 | inactive | – | – | inactive | – |
| CN(C)c1ccc(C2(c3ccc(N(C)C)cc3)OC(=O)c3cc(N(C)C)ccc32)cc1 | 1.41 µM (active) | inactive | inactive | 2 µM (active) | – |
| CCN(CC)CCCC(C)Nc1c2ccc(Cl)cc2nc2ccc(OC)cc12 (stereo unspecified) | inactive | – | inactive | inactive | – |
| CC(C)(C)C(=O)OCOC(=O)C1N2C(=O)CC2S(=O)(=O)C1(C)C (stereo unspecified) | inactive | inactive | – | inactive | – |
| O=C(O)c1c(Cl)cccc1Cl | 34.9 µM (active) | – | inactive | inactive | – |
| Cc1nc(-c2ccc3c(c2)CCN(CCC2CCC(NC(=O)/C=C/c4ccc(F)cc4)CC2)CC3)no1 (stereo unspecified) | inactive | inactive | 0.873 µM (active) | inactive | – |
| O=C1CCCc2c1cc1ccc3cccc4ccc2c1c34 | 18.1 µM (active) | 0.321 µM (active) | inactive | 9.05 µM (active) | – |
| S=c1[nH]c2ccccc2s1 | 11.2 µM (active) | – | inactive | – | – |
| O=c1cccccc1O | inactive | inactive | inactive | inactive | – |
| CC(C)OC(=O)c1cc2c(OCC(O)CNC(C)(C)C)cccc2[nH]1 (stereo unspecified) | – | inactive | – | – | inactive |
| CC(C)(C)NC(=O)[C@@H]1C[C@@H]2CCCC[C@@H]2CN1C[C@@H](O)[C@H](Cc1ccccc1)NC(=O)[C@H](CC(N)=O)NC(=O)c1ccc2ccccc2n1 | – | – | 22.2 µM (active) | – | – |
| CCCCCCCC/C=C/CCCCCCCC1=NCCN1CCO | – | – | – | 31.7 µM (active) | 25.2 µM (active) |
| CCc1cc(Cc2cc(CC)cc(C(C)(C)C)c2O)c(O)c(C(C)(C)C)c1 | – | inactive | – | 17.8 µM (active) | 3.17 µM (active) |
| Cc1onc(-c2c(Cl)cccc2Cl)c1C(=O)N[C@@H]1C(=O)N2[C@@H]1SC(C)(C)[C@@H]2C(=O)O | – | inactive | inactive | – | 13.8 µM (active) |
| On1ccccc1=S | – | – | inactive | – | – |
| CCCCCCCCCCCCCCCC[N+](C)(C)CCN(Cc1ccc(OC)cc1)c1ncccn1 | – | inactive | 0.338 µM (active) | – | – |
| CCOc1nc2cccc(C(=O)OC(C)OC(=O)OC3CCCCC3)c2n1Cc1ccc(-c2ccccc2-c2nn[nH]n2)cc1 (stereo unspecified) | – | inactive | – | – | 10 µM (active) |
| O=C(c1ccc(F)cc1)C1CCN(CCn2c(=O)[nH]c3ccccc3c2=O)CC1 | – | inactive | – | inactive | – |
